Data on one sequence can be found in publication PMC7862700, “An all-to-all approach to the identification of sequence-specific readers for epigenetic DNA modifications on cytosine”.

Holding throughout (test): DAPPL (digital affinity profiling via proximity ligation, sequencing); 10 mM Tris-HCl pH 7.5, 50 mM NaCl, 1 mM DTT, 4% glycerol, room temperature, 30 min; GST-TFs on glutathione beads, 16-mer random dsDNA library, 0.1% formaldehyde crosslink after washing; high values mean tight binding
Conditions in all cases: protein: recombinant; tags: N-terminal GST; dsDNA, one strand shown

The target in one test is T1, FLI1 (Homo sapiens, UniProt Q01543 1-452).
T1 sequence: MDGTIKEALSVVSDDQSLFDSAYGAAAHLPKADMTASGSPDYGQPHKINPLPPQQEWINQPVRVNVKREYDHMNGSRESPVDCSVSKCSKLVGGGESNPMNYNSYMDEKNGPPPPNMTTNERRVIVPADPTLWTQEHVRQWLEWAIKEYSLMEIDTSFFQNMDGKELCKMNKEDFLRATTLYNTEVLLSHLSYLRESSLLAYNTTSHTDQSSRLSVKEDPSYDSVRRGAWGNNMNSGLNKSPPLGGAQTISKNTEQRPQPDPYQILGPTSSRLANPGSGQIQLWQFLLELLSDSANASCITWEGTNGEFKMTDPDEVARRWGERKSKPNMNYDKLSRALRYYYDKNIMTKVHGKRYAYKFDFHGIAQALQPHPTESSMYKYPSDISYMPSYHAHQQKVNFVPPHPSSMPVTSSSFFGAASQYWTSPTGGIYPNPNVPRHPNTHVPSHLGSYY
The gist of the method: (§1)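 A tag-only sample was pooled with DNA-barcoded human transcription factors that had been expressed in yeast as GST fusions and captured on glutathione beads. The pools were incubated for 30 min at room temperature with 200 nmole of a random double-stranded 16-mer DNA library in Tris/NaCl/DTT/glycerol buffer, then washed, crosslinked with 0.1% formaldehyde, proximity-ligated (BsaI/T4 ligase, 1 h, 37 °C), PCR-amplified and sequenced on an Illumina NextSeq500. Binding signal is each hexamer's read frequency for a factor divided by its frequency for the tag-only sample.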

A further test concerns the target T2, ELK1 (Homo sapiens, UniProt P19419 1-428).
T2 sequence: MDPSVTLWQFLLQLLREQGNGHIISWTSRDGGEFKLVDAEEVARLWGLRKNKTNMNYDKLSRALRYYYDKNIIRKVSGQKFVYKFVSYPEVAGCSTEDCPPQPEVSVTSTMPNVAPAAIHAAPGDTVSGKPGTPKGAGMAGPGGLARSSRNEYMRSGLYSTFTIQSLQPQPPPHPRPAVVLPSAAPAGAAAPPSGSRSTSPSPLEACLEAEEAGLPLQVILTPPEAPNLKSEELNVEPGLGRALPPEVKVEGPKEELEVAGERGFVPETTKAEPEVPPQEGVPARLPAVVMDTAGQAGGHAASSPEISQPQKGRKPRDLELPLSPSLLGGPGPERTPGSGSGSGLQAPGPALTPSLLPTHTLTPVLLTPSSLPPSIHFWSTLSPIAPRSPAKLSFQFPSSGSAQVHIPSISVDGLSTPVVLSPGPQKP
The method, boiled down: as §1

Another test concerns the target T3, GABPA (Homo sapiens, UniProt Q06546 1-454).
T3 sequence: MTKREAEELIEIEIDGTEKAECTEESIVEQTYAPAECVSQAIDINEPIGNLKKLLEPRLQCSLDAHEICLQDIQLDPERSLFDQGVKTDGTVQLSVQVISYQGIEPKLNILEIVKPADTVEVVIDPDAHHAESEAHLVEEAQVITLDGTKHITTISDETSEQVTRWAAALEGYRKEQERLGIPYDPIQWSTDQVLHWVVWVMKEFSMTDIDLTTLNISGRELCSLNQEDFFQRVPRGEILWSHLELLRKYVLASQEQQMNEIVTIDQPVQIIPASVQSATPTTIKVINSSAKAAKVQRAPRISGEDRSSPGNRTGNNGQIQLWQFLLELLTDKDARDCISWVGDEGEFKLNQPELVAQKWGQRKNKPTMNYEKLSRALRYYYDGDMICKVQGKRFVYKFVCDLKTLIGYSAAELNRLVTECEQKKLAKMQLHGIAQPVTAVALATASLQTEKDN
The gist of the method:
as §1

In a further test the target is T4, ERG (Homo sapiens, UniProt P11308 1-479).
T4 sequence: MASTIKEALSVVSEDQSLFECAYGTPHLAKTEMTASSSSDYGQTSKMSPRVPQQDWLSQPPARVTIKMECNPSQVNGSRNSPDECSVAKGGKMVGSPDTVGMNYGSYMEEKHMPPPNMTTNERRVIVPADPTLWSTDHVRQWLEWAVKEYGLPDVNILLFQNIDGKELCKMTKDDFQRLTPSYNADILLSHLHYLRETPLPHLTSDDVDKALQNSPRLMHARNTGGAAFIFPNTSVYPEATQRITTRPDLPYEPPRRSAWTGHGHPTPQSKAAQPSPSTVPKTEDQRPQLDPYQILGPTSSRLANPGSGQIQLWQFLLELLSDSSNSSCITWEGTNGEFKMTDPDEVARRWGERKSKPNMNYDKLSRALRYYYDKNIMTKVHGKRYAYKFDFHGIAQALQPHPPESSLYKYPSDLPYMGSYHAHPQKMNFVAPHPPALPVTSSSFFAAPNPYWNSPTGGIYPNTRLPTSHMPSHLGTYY
The method, boiled down: as §1

For a further test, the target named is ELF1 (Homo sapiens, UniProt P32519 1-619). The gist of the method: as §1
Chain of ELF1 (P32519 whole entry): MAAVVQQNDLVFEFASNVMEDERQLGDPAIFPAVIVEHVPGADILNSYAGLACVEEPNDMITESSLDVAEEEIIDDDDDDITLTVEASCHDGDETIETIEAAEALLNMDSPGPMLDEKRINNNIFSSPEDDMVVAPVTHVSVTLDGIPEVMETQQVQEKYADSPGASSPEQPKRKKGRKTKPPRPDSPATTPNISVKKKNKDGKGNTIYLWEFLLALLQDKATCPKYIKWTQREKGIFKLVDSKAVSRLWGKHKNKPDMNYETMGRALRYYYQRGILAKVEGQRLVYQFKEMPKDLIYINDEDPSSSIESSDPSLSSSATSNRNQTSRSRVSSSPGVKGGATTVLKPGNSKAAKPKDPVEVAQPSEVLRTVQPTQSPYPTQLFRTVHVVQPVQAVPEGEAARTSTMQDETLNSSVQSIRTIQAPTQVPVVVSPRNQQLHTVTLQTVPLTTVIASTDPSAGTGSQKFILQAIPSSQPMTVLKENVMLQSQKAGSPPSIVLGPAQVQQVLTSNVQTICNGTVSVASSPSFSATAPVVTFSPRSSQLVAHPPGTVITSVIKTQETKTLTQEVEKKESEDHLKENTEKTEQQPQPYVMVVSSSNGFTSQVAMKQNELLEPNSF
The next test has as its target T5, EHF (Homo sapiens, UniProt Q9NZC4 1-300).
T5 sequence: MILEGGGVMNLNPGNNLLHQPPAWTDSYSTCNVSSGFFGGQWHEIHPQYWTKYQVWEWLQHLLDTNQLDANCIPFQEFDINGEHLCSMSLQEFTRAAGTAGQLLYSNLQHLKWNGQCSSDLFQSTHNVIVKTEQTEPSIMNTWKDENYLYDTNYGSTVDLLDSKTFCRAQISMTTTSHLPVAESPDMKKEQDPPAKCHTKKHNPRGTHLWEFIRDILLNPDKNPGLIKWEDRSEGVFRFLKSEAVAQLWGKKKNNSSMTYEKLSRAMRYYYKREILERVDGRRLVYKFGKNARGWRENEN
The method, boiled down: as §1

Another test has as its target SPI1 (Homo sapiens, UniProt P17947 1-270). The method, boiled down: as §1
For the next test, the target named is SPIB (Homo sapiens, UniProt Q01892 1-262). The gist of the method: as §1
Chain of SPIB (Q01892 whole entry): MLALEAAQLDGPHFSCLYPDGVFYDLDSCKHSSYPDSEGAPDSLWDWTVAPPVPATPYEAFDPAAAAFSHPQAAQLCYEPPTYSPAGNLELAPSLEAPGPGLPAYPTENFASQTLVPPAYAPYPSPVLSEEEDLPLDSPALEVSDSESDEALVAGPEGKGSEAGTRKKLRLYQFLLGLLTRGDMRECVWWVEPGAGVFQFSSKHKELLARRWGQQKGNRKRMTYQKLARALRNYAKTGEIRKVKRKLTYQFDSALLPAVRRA
The target of the next test is T6, ELK3 (Homo sapiens, UniProt P41970 1-407).
T6 sequence: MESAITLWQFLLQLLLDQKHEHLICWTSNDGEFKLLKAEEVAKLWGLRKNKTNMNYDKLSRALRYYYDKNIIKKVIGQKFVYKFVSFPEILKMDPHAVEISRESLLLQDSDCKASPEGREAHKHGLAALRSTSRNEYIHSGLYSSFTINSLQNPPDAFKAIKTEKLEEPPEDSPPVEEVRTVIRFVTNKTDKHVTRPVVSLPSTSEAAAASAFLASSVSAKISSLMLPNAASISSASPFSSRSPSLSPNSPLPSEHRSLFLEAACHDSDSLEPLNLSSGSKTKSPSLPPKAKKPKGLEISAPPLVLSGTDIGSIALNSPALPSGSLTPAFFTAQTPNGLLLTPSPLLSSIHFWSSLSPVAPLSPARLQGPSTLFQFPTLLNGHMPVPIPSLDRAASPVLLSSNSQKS
The gist of the method:
as §1

The next test addresses T7, FEV (Homo sapiens, UniProt Q99581 1-238).
T7 sequence: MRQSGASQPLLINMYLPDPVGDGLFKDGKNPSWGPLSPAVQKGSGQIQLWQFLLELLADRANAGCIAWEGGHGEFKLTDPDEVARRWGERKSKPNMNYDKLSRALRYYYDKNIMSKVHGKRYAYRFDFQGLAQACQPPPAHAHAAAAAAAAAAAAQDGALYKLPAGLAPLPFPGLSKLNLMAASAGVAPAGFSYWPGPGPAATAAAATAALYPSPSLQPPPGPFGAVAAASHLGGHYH
The gist of the method: as §1

The target in a further test is ETV5 (Homo sapiens, UniProt P41161 1-510). The gist of the method: as §1
Chain of ETV5 (P41161 whole entry): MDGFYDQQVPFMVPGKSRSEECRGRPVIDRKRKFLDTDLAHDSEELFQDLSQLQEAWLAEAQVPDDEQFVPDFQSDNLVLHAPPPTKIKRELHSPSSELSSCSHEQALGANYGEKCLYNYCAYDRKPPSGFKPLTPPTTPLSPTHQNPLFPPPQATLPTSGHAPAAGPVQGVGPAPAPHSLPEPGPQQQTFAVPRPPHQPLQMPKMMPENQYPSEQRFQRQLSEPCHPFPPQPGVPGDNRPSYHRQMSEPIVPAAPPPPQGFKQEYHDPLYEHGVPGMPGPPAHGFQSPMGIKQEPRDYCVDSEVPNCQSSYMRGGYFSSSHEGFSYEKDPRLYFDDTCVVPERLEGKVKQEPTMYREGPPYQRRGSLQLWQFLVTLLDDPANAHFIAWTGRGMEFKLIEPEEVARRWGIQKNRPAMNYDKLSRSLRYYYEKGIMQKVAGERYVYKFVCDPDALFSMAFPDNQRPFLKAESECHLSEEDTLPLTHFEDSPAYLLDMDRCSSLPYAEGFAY
The next test deals with T8, SPIC (Homo sapiens, UniProt Q8N5J4 1-248).
T8 sequence: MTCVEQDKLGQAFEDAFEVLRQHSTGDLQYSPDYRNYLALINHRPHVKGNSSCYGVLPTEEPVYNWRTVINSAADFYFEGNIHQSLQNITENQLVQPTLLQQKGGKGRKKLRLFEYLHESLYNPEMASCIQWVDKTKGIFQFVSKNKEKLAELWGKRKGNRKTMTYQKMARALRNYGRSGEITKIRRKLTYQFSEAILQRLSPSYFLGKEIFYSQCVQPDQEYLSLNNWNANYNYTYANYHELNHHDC
The method, boiled down:
as §1

Another test has as its target ELF4 (Homo sapiens, UniProt Q99607 1-663). The method, boiled down: as §1
Another test concerns the target T9, ELK4 (Homo sapiens, UniProt P28324-2 1-405).
T9 sequence: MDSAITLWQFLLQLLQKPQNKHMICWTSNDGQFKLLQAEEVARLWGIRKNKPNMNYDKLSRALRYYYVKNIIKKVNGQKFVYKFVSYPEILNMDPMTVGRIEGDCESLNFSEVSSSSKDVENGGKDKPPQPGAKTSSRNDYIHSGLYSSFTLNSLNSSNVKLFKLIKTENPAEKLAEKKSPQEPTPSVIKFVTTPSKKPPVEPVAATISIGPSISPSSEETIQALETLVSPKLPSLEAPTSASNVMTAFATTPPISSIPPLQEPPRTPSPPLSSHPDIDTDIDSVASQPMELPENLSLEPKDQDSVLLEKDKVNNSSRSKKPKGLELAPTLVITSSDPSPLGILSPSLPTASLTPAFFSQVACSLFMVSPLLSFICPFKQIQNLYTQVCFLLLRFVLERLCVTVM
The gist of the method:
as §1

The target of the next test is T10, ETV2 (Homo sapiens, UniProt O00321 1-342).
T10 sequence: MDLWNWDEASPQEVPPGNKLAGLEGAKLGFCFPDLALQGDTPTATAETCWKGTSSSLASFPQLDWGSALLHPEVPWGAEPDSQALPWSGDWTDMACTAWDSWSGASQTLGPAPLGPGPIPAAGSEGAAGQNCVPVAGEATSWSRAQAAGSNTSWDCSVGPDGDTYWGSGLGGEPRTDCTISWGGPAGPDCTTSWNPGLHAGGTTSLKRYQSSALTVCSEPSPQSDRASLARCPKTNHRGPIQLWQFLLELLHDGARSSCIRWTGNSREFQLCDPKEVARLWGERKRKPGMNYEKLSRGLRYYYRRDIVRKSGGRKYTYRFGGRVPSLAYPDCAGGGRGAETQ
The gist of the method: as §1

For another test, the target named is T11, ELF3 (Homo sapiens, UniProt P78545 1-371).
T11 sequence: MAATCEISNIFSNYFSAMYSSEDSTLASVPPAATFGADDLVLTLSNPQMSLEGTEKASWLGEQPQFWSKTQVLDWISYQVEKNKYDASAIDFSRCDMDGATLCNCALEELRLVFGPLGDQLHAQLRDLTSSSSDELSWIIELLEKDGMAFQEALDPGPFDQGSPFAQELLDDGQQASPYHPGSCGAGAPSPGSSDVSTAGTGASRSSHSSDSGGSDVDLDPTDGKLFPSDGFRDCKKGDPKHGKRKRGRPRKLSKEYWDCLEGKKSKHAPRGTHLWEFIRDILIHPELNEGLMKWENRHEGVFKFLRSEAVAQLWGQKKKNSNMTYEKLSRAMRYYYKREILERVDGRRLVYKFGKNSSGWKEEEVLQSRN
The gist of the method:
as §1

The target of a further test is ETV1 (Homo sapiens, UniProt P50549 1-477). The method, boiled down:
as §1

Chain of ETV1 (P50549 whole entry): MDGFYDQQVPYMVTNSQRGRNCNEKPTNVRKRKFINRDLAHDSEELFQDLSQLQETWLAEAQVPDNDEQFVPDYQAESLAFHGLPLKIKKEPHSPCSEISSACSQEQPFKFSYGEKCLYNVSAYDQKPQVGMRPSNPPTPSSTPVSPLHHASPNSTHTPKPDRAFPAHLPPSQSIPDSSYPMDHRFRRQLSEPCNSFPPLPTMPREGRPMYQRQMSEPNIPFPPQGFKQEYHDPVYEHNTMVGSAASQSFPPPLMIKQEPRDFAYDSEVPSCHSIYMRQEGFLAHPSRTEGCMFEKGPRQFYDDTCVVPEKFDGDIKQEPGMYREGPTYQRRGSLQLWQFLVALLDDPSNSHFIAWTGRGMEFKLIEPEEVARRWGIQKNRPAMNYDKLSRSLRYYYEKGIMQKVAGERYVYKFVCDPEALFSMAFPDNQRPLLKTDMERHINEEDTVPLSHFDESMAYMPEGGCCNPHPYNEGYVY
Chain of ELF4 (Q99607 whole entry): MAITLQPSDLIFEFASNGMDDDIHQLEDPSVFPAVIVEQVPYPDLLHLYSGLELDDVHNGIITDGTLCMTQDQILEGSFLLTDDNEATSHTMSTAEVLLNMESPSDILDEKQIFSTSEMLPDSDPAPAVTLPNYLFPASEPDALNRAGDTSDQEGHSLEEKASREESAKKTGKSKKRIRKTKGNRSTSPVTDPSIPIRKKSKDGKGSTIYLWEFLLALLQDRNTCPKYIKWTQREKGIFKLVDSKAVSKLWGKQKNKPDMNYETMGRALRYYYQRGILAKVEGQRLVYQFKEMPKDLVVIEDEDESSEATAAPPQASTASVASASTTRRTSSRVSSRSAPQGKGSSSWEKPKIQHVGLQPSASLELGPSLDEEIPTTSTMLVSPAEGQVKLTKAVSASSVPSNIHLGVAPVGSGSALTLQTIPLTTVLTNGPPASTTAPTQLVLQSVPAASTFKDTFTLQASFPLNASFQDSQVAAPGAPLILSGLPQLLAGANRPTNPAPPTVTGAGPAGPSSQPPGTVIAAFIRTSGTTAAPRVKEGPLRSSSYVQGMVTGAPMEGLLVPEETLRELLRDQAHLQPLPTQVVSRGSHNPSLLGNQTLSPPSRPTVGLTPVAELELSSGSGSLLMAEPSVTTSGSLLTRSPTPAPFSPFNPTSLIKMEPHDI

For CACCAC, the binding signal is 1.15 fold enrichment (6-mer frequency, TF over GST control) in the test with FLI1; 1.2 fold enrichment (6-mer frequency, TF over GST control) in the test with ELK1; 1.23 fold enrichment (6-mer frequency, TF over GST control) in the test with GABPA; 1.18 fold enrichment (6-mer frequency, TF over GST control) with ERG; 1.18 fold enrichment (6-mer frequency, TF over GST control) in the test with ELF1; 1.11 fold enrichment (6-mer frequency, TF over GST control) with EHF. In addition, the binding signal with SPI1 was 1.18 fold enrichment (6-mer frequency, TF over GST control); with SPIB, 1.14 fold enrichment (6-mer frequency, TF over GST control); with ELK3, 1.06 fold enrichment (6-mer frequency, TF over GST control); in the test with FEV, 1.19 fold enrichment (6-mer frequency, TF over GST control); with ETV5 it was 1.1 fold enrichment (6-mer frequency, TF over GST control); with SPIC it was 1.3 fold enrichment (6-mer frequency, TF over GST control). Moreover, the binding signal in the test with ELF4 was 1.13 fold enrichment (6-mer frequency, TF over GST control); with ELK4 it was 1.22 fold enrichment (6-mer frequency, TF over GST control); in the test with ETV2, 1.14 fold enrichment (6-mer frequency, TF over GST control); with ELF3, 1.24 fold enrichment (6-mer frequency, TF over GST control); with ETV1 it was 1.16 fold enrichment (6-mer frequency, TF over GST control).
